# TGFb inhibitor = qHTS for Inhibitors of TGF-b; HepG2 CAGA-GFP TGF-b/SMAD3 reporter, GFP fluorescence, 18 h; TGF-beta stimulated, 500 pg/mL final; Potency, µM (series often up to 46.1 µM), for inactives: at the highest dose activity, negative = inhibition, usual class: inhibitors; 1.2% of 410,000 active; AID 588855, 2011; note: potency is the fitted concentration of half-maximal effect; % is set by controls: 0 for no effect and ±100 for the full control effect; nearly all actives have a fitted effect of over 65% in size
#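 Cell-based qHTS in HEPG2 carrying a CAGA-GFP Smad reporter; compounds added before 500 pg/mL final TGF-beta, 18 h incubation at 37 degrees C, GFP fluorescence quantified per cell by imaging cytometry.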
# S2 tox = Viability Counterscreen for Primary qHTS for Inhibitors of ATXN expression; S2 cells (HEK-293 line with an ATXN2-luciferase reporter) viability, CellTiter-Fluor protease fluorescence, 24 h; Potency, µM (titrated, usually from 56.7 µM), actives largely listed as cytotoxic; 0.49% of 400,000 active; AID 651635, 2014; note: potency is the fitted concentration of half-maximal effect; nearly all actives have a fitted effect of over 40% in size
# HepG2 tox = qHTS for Inhibitors of TGF-b: Cytotox Counterscreen | HepG2 CAGA-GFP viability, ATP luminescence, 18 h | Potency, µM (series often up to 46.1 µM), for inactives: at the top dose activity change, negative = cytotoxicity, actives largely listed as cytotoxic | 0.76% of 410,000 active | AID 588856, 2011; note: potency is the fitted concentration of half-maximal effect
#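 HepG2 CAGA-GFP cells (1000/well, DMEM with 1% FBS) received compound, then TGF-beta at 500 pg/mL final, and were incubated 18 hours at 37 degrees C. Viability was read by CellTiter-Glo luminescence. Media-only wells were set as complete cell-killing and DMSO as no toxicity.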
# ATXN2 expr inh = Primary qHTS for Inhibitors of ATXN expression. HEK-293 ATXN2-luciferase reporter, luminescence, 24 h. Potency, µM (doses to about 57 µM), without a hit: at the highest dose activity change, negative = inhibition, hits mostly inhibitors. 0.72% of 360,000 active. AID 1745845, 2022; note: potency is the fitted concentration of half-maximal effect; % is set by controls: 0 for no effect and ±100 for the full control effect; nearly all actives have a fitted effect of over 55% in size
#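 qHTS (up to 57 uM final) was run with 24 h compound exposure of reporter cells at 37 °C. Each well was multiplexed: SteadyGlo luminescence measured ATXN2-luciferase expression after a fluorogenic Gly-Phe-AFC viability readout (25 uM final).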
# LDHA inh = qHTS assay for inhibitors of human lactate dehydrogenase; L-lactate dehydrogenase A chain (Homo sapiens), P00338; purified LDHA, NADH/diaphorase-resazurin fluorescence; stronger effect = lower value; activity change, % (values are at about 110 or 230 µM); 0.15% of 480,000 active; AID 1347041, 2019; in the data active = activity change below about -30%; inconclusive = mostly about -25% to -30%;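 note: plate controls were DMSO wells for no effect and wells without enzyme for full effect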
#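 Human LDH5 (2 nM) was incubated with 0.06 mM NADH and 0.2 mM pyruvate for 5 min at room temperature in Tris pH 7.4. Remaining NADH was coupled through diaphorase/resazurin, and resorufin fluorescence was read at 0 and 20 min.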
# IDH1 R132H inh = qHTS for Inhibitors of mutant isocitrate dehydrogenase 1 (IDH1): qHTS. Isocitrate dehydrogenase [NADP] cytoplasmic (Homo sapiens), O75874. IDH1-R132H enzyme, NADPH consumption, diaphorase/resazurin fluorescence. Potency, µM (highest dose often 76.6 µM), without a hit: at the highest dose activity change, negative = inhibition, actives largely listed as inhibitors. 0.093% of 390,000 active. AID 602179, 2012; note: potency is the fitted concentration of half-maximal effect; % is set by controls: 0 for no effect and ±100 for the full control effect; nearly all actives have a fitted effect of over 65% in size
# Target sequence (O75874 whole entry R132H, stated change not applied): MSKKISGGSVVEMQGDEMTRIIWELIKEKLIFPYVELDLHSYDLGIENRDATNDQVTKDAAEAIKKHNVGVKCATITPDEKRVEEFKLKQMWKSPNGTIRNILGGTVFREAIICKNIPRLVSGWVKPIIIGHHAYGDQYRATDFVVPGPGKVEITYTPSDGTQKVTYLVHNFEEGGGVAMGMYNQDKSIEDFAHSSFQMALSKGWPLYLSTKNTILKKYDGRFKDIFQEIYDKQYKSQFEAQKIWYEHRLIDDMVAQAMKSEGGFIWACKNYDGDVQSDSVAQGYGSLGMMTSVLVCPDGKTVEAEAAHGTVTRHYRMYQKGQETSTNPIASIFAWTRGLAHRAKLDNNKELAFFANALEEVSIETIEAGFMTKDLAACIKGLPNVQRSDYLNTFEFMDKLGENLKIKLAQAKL
#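 IDH1-R132H (0.5 ug/mL dispensed) in pH 7.5 Tris buffer was preincubated 30 min with compound, then given a substrate mix of 0.016 mM NADPH and 2 mM alpha-KG for 80 min at room temperature; remaining NADPH was read by diaphorase/resazurin fluorescence.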
# * = called active by the depositor; i = inactive; ? = inconclusive; · = not tested or not shown. Rows were chosen to be rich in hits. Some 2.2% of all compounds tested hit in one or more screens of this group. Unless noted, calls come from the whole dose curve; as a rule, active = well fitted curve in the direction sought with a large enough effect; inconclusive = small, poorly fitted or top-dose-only effect, or another doubt; inactive = no such curve, though single readings can be large; an effect the other way counts as inactive or inconclusive.
SMILES,TGFb inhibitor,S2 tox,HepG2 tox,ATXN2 expr inh,LDHA inh,IDH1 R132H inh
Cc1ccccc1Nc1sc(C(=O)c2ccc(F)cc2)c(N)c1C(=O)NCCc1ccccc1,?,?,13µM*,-29%,6,0%
O=C(Nc1ccccc1)C1CCCN(S(=O)(=O)Cc2ccccc2Cl)C1 (centres undefined),·,·,·,·,17,·
Cc1ccc(O)c(-c2cc(-c3cccc(F)c3)n[nH]2)c1,22µM*,i,-84%,29%,0,-1%
Cc1cnc(NC(=O)C2CC(=O)N(c3cccc(Cl)c3)C2)s1 (centres undefined),?,?,1.8µM*,0.56µM*,0,7%
COc1ccc(-c2cc3nc(C)cc(N4CCN(C(=O)c5ccco5)CC4)n3n2)cc1,-15%,i,-24%,-15%,-5,-1%
Nc1nccnc1C(=O)NCc1ccc(OCc2cccc(F)c2)cc1,·,·,·,·,-3,·
COC(=O)[C@H]1C[C@@H]1[C@H](NS(=O)(=O)c1ccccc1)c1ccccc1,4%,i,1%,13%,1,-4%
O=C1NC[C@H](c2ccccc2)OC(=O)[C@H](Cc2ccc(F)cc2)C/C=C\C[C@H]1CC(=O)N(CCO)Cc1ccccc1,?,?,-28%,32µM*,4,0%
O=C(CCC(=O)Nc1ccc(Cl)cc1Cl)N/N=C/c1ccc([N+](=O)[O-])o1,11µM*,?,16µM*,?,16,11%
Nc1ncnc2c1ncn2[C@@H]1O[C@H](COP(=O)(O)O)[C@@H](O)[C@H]1O,-10%,i,31%,56%,-3,-1%
CC(C)Cc1nc2oc3c(Cl)ncnc3c2c2c1CCCC2,17%,?,5%,32µM*,-4,-4%
O=C(/C=C/NNC(=O)c1ccccc1)c1ccc([N+](=O)[O-])cc1,?,?,-49%,7.5µM*,-2,1%
CC(C)[C@H](NC(=O)C1CCCCC1)C(=O)O,·,·,·,·,-4,·
Cc1ccc(CNC(=O)c2c(Nc3c(C)cccc3C)sc(C(=O)c3ccccc3)c2N)cc1,13µM*,·,-60%,?,3,0%
COC(=O)C1=C(C)N(Cc2ccccc2)C(=NCc2ccccc2)N[C@H]1c1cccc(F)c1,?,·,-112%,?,-5,-7%
Cc1ccccc1OCc1ccc(-c2nc(C#N)c(NCc3cccnc3)o2)o1,?,?,-36%,32µM*,0,-11%
CCCCCCCCC1=NCCc2c1[nH]c1ccccc21,?,i,16µM*,-34%,3,-8%
Cc1ccc(C(=O)N(Cc2nnc(-c3ccccc3Cl)o2)C2CC2)o1,-3%,i,10µM*,·,-6,6%
CCOc1ccc(S(=O)(=O)N(CC(=O)Nc2ccc(OC)cc2OC)c2ccccc2)cc1,-1%,i,3%,-4%,0,17%
CN1N/C(=C\c2ccccc2)N=C2C(=O)N(C)C(=O)N=C21,-109%,·,1.1µM*,·,24,·
COc1cc(/C=N/NC(=O)CNc2cccc(C(F)(F)F)c2)ccc1OC(=O)c1ccccc1F,·,·,·,·,-32*,·
O=C(N[C@@H](Cc1ccccc1)C(=O)N[C@@H](Cc1ccccc1)C(=O)O)OCc1ccccc1,-3%,i,-14%,1%,-13,-6%
COc1ccc(/C=C2\C(=O)N(c3c(Cl)cc(Cl)cc3Cl)N=C2NC(=O)c2cccc([N+](=O)[O-])c2)cc1,0%,·,2%,32µM*,-8,-24%
COc1cc(CN2CCN(S(=O)(=O)c3ccc(C)cc3)CC2)cc(OC)c1O,·,·,·,·,34,·

# Compound activity from PubChem BioAssay.
